# Test results reported in the supplement of paper PMC8728848.
# About 410 targets per protein were measured; listed, in parts, are those with the strongest signals and a random draw of the rest.
# B1: Protectin (Homo sapiens), P13987 (protein)
# chain: MGIQGGSVLFGLLLVLAVFCHSGHSLQCYNCPNPTADCKTAVNCSSDFDACLITKAGLQVYNKCWKFEHCNFNDVTTRLRENELTYYCCKKDLCNFNEQLENGGTSLSEKTVLLLVTPFLAAAWSLHP
# B2: LYVE-1 (Homo sapiens), Q9Y5Y7 (protein)
# chain: MARCFSLVLLLTSIWTTRLLVQGSLRAEELSIQVSCRIMGITLVSKKANQQLNFTEAKEACRLLGLSLAGKDQVETALKASFETCSYGWVGDGFVVISRISPNPKCGKNGVGVLIWKVPVSRQFAAYCYNSSDTWTNSCIPEIITTKDPIFNTQTATQTTEFIVSDSTYSVASPYSTIPAPTTTPPAPASTSIPRRKKLICVTEVFMETSTMSTETEPFVENKAAFKNEAAGDPEVKFNWYVDGVEVHNAKPREEQYNSTYRVVSLVTVLHQDWLNGKEYKCKVSNKALPAPIEKTISKAKGQPREPQVYTLPPSRDELTKNQVSLTCLVKGFYPSDIAVEWESNGQPENNYKTTPPVLDSDGSFFLYSKLTVDKSRWQQGNVFSCSVMHEALHNHYTQRSLSLSPGK
# Columns and labels:
# Experiment in all cases: glycan array binding signal (z-score within array); higher = stronger binding
# Settings in all cases: glycan notation: IUPAC condensed, linker removed
# Fuc(a1-2)Gal = biological target: Fuc(a1-2)Gal
# Outline: (§1)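 Glycan array data were curated from 3228 arrays in the Consortium for Functional Glycomics database and kept only where the protein sequence was available. Glycan names were converted to IUPAC-condensed notation, and columns mapping to the same glycan were averaged. The binding signal is a within-array Z-score, averaged across arrays of the same protein sequence at different concentrations or buffers and across linkers. Negative Z-scores can be read as non-binding.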
# [1] = biological target: Fuc(a1-2)Gal(b1-3)[Fuc(a1-4)]GlcNAc(b1-2)Man(a1-3)[Fuc(a1-2)Gal(b1-3)[Fuc(a1-4)]GlcNAc(b1-2)Man(a1-6)]Man(b1-4)GlcNAc(b1-4)GlcNAc
# Outline: as §1
# [2] = biological target: Fuc(a1-2)Gal(b1-3)[Fuc(a1-4)]GlcNAc(b1-3)[Gal(b1-4)GlcNAc(b1-6)]Gal(b1-4)Glc
# Outline: as §1
# [3] = biological target: Fuc(a1-2)Gal(b1-4)[Fuc(a1-3)]GlcNAc(b1-2)[Fuc(a1-2)Gal(b1-4)[Fuc(a1-3)]GlcNAc(b1-4)]Man(a1-3)[Fuc(a1-2)Gal(b1-4)[Fuc(a1-3)]GlcNAc(b1-2)Man(a1-6)]Man(b1-4)GlcNAc(b1-4)GlcNAc
# Outline: as §1
# [4] = biological target: Fuc(a1-2)Gal(b1-4)[Fuc(a1-3)]GlcNAc(b1-3)GalNAc
# Outline: as §1
# [5] = biological target: Fuc(a1-2)Gal6S(b1-4)Glc6S
# Outline: as §1
# Fuc(a1-3)GlcNAc = biological target: Fuc(a1-3)GlcNAc
# Outline: as §1
# [6] = biological target: Fuc(a1-3)[Gal(b1-4)]GlcNAc
# Outline: as §1
# [7] = biological target: Fuc(a1-3)[Gal(b1-4)]GlcNAc(b1-6)GalNAc
# Outline: as §1
# [8] = biological target: Fuc(a1-3)[Gal(b1-4)]GlcNAc(b1-6)[Gal(b1-3)GlcNAc(b1-3)]Gal(b1-4)Glc
# Outline: as §1
# Gal(a1-3)Gal(b1-4)GlcNAc = biological target: Gal(a1-3)Gal(b1-4)GlcNAc
# Outline: as §1
# [9] = biological target: Gal(b1-3)GalNAc(a1-3)[Fuc(a1-2)]Gal(b1-4)GlcNAc
# Outline: as §1
# [10] = biological target: Gal(b1-3)GlcNAc(b1-3)Gal(b1-4)Glc
# Outline: as §1
# [11] = biological target: Gal(b1-3)[Neu5Ac(a2-6)]GalNAc
# Outline: as §1
# Gal(b1-4)Glc6S = biological target: Gal(b1-4)Glc6S
# Outline: as §1
# Gal(b1-4)GlcNAc = biological target: Gal(b1-4)GlcNAc
# Outline: as §1
# Gal(b1-4)GlcNAc(b1-2)Man = biological target: Gal(b1-4)GlcNAc(b1-2)Man
# Outline: as §1
# [12] = biological target: Gal(b1-4)GlcNAc(b1-3)Gal(b1-4)[Fuc(a1-3)GlcNAc(b1-6)]Gal(b1-4)Glc
# Outline: as §1
# Gal3S(b1-4)Glc6S = biological target: Gal3S(b1-4)Glc6S
# Outline: as §1
# Gal3S6S(b1-4)GlcNAc = biological target: Gal3S6S(b1-4)GlcNAc
# Outline: as §1
# Gal4S6S(b1-4)GlcNAc = biological target: Gal4S6S(b1-4)GlcNAc
# Outline: as §1
# GalNAc(b1-3)Gal = biological target: GalNAc(b1-3)Gal
# Outline: as §1
# [13] = biological target: GalNAc(b1-4)GlcNAc(b1-2)Man(a1-3)[GalNAc(b1-4)GlcNAc(b1-2)Man(a1-6)]Man(b1-4)GlcNAc(b1-4)GlcNAc
# Outline: as §1
# [14] = biological target: GlcNAc(a1-4)Gal(b1-4)GlcNAc(b1-3)Gal(b1-4)[Fuc(a1-3)]GlcNAc(b1-3)Gal(b1-4)[Fuc(a1-3)]GlcNAc
# Outline: as §1
# [15] = biological target: GlcNAc(a1-6)Gal(b1-4)GlcNAc
# Outline: as §1
# [16] = biological target: GlcNAc(b1-2)[GlcNAc(b1-6)]Man(a1-6)[GlcNAc(b1-2)Man(a1-3)]Man(b1-4)GlcNAc(b1-4)GlcNAc
# Outline: as §1
# Man(b1-4)GlcNAc = biological target: Man(b1-4)GlcNAc
# Outline: as §1
# [17] = biological target: Neu5Ac(a2-3)Gal(b1-3)[Fuc(a1-4)]GlcNAc(b1-3)Gal(b1-3)[Fuc(a1-4)]GlcNAc
# Outline: as §1
# [18] = biological target: Neu5Ac(a2-3)Gal(b1-4)GlcNAc(b1-3)Gal(b1-4)GlcNAc
# Outline: as §1
# [19] = biological target: Neu5Ac(a2-3)Gal(b1-4)GlcNAc(b1-3)Gal(b1-4)[Fuc(a1-3)]GlcNAc
# Outline: as §1
# [20] = biological target: Neu5Ac(a2-3)Gal(b1-4)[Fuc(a1-3)]GlcNAc(b1-6)[Gal(b1-3)]GalNAc
# Outline: as §1
# [21] = biological target: Neu5Ac(a2-6)Gal(b1-4)GlcNAc(b1-2)Man(a1-3)[Gal(b1-4)GlcNAc(b1-2)Man(a1-6)]Man(b1-4)GlcNAc(b1-4)GlcNAc
# Outline: as §1
# [22] = biological target: Neu5Ac(a2-6)GlcNAc(b1-4)GlcNAc
# Outline: as §1
# [23] = biological target: Neu5Gc(a2-3)Gal(b1-3)[Fuc(a1-4)]GlcNAc
# Outline: as §1
# Fuc(a1-2)[Gal(a1-3)]Gal = biological target: Fuc(a1-2)[Gal(a1-3)]Gal
# Outline: as §1
# [24] = biological target: Fuc(a1-3)[Gal3S(b1-4)]Glc6S
# Outline: as §1
# Gal(a1-3)GalNAc = biological target: Gal(a1-3)GalNAc
# Outline: as §1
# Gal(a1-4)Gal(b1-4)Glc = biological target: Gal(a1-4)Gal(b1-4)Glc
# Outline: as §1
# Gal(a1-4)GlcNAc = biological target: Gal(a1-4)GlcNAc
# Outline: as §1
# Gal(b1-2)Gal = biological target: Gal(b1-2)Gal
# Outline: as §1
# [25] = biological target: Gal(b1-4)GalNAc(a1-3)[Fuc(a1-2)]Gal(b1-4)GlcNAc
# Outline: as §1
# [26] = biological target: Gal(b1-4)GlcNAc(b1-3)GalNAc
# Outline: as §1
# Gal3S(b1-4)GlcNAc = biological target: Gal3S(b1-4)GlcNAc
# Outline: as §1
# [27] = biological target: Gal3S(b1-4)[Fuc(a1-3)]Glc
# Outline: as §1
# GalNAc(b1-4)GlcNAc = biological target: GalNAc(b1-4)GlcNAc
# Outline: as §1
# GlcA(b1-3)Gal = biological target: GlcA(b1-3)Gal
# Outline: as §1
# [28] = biological target: GlcNAc(b1-4)GlcNAc(b1-4)GlcNAc(b1-4)GlcNAc(b1-4)GlcNAc(b1-4)GlcNAc
# Outline: as §1
# [29] = biological target: Neu5Ac(a2-3)Gal(b1-3)GalNAc
# Outline: as §1
# [30] = biological target: Neu5Ac(a2-3)Gal(b1-3)GalNAc(b1-3)Gal(a1-4)Gal(b1-4)Glc
# Outline: as §1
# [31] = biological target: Neu5Ac(a2-3)Gal(b1-3)GalNAc(b1-4)[Neu5Ac(a2-3)]Gal(b1-4)Glc
# Outline: as §1
# [32] = biological target: Neu5Ac(a2-3)Gal(b1-3)[Neu5Ac(a2-6)]GalNAc
# Outline: as §1
# Neu5Ac(a2-3)Gal(b1-4)Glc = biological target: Neu5Ac(a2-3)Gal(b1-4)Glc
# Outline: as §1
# [33] = biological target: Neu5Ac(a2-3)Gal(b1-4)GlcNAc(b1-2)Man(a1-3)[GlcNAc(b1-2)Man(b1-4)GlcNAc(b1-2)Man(a1-6)]Man(b1-4)GlcNAc(b1-4)GlcNAc
# Outline: as §1
# [34] = biological target: Neu5Ac(a2-3)Gal(b1-4)GlcNAc(b1-6)[Neu5Ac(a2-3)Gal(b1-3)]GalNAc
# Outline: as §1
# [35] = biological target: Neu5Ac(a2-3)Gal(b1-4)GlcNAc6S
# Outline: as §1
# [36] = biological target: Neu5Ac(a2-3)Gal(b1-4)[Fuc(a1-3)]GlcNAc(b1-3)Gal(b1-4)[Fuc(a1-3)]GlcNAc(b1-3)Gal(b1-4)[Fuc(a1-3)]GlcNAc
# Outline: as §1
# [37] = biological target: Neu5Ac(a2-3)GalNAc(b1-4)GlcNAc
# Outline: as §1
# [38] = biological target: Neu5Ac(a2-6)Gal(b1-4)GlcNAc(b1-2)Man(a1-3)[GlcNAc(b1-2)Man(a1-6)]Man(b1-4)GlcNAc(b1-4)GlcNAc
# Outline: as §1
# [39] = biological target: Neu5Ac(a2-6)Gal(b1-4)GlcNAc(b1-2)Man(a1-6)[GlcNAc(b1-2)Man(a1-3)]Man(b1-4)GlcNAc(b1-4)GlcNAc
# Outline: as §1
# [40] = biological target: Neu5Ac(a2-6)GalNAc(b1-4)GlcNAc
# Outline: as §1
binder,measurement,setting,value
B1,glycan array binding signal (z-score),Fuc(a1-2)Gal,-0.701
same,glycan array binding signal (z-score),[1],3.68
same,glycan array binding signal (z-score),[2],-0.784
same,glycan array binding signal (z-score),[3],2.73
same,glycan array binding signal (z-score),[4],3.6
same,glycan array binding signal (z-score),[5],-0.108
same,glycan array binding signal (z-score),Fuc(a1-3)GlcNAc,-0.062
same,glycan array binding signal (z-score),[6],0.55
same,glycan array binding signal (z-score),[7],2.63
same,glycan array binding signal (z-score),[8],-0.354
same,glycan array binding signal (z-score),Gal(a1-3)Gal(b1-4)GlcNAc,1.53
same,glycan array binding signal (z-score),[9],-0.989
same,glycan array binding signal (z-score),[10],2.77
same,glycan array binding signal (z-score),[11],0.383
same,glycan array binding signal (z-score),Gal(b1-4)Glc6S,0.209
same,glycan array binding signal (z-score),Gal(b1-4)GlcNAc,0.172
same,glycan array binding signal (z-score),Gal(b1-4)GlcNAc(b1-2)Man,0.267
same,glycan array binding signal (z-score),[12],-0.518
same,glycan array binding signal (z-score),Gal3S(b1-4)Glc6S,-0.411
same,glycan array binding signal (z-score),Gal3S6S(b1-4)GlcNAc,-0.261
same,glycan array binding signal (z-score),Gal4S6S(b1-4)GlcNAc,0.014
same,glycan array binding signal (z-score),GalNAc(b1-3)Gal,-1.36
same,glycan array binding signal (z-score),[13],2.58
same,glycan array binding signal (z-score),[14],6.43
same,glycan array binding signal (z-score),[15],-0.166
same,glycan array binding signal (z-score),[16],-0.347
same,glycan array binding signal (z-score),Man(b1-4)GlcNAc,-0.439
same,glycan array binding signal (z-score),[17],3.13
same,glycan array binding signal (z-score),[18],0.462
same,glycan array binding signal (z-score),[19],0.647
same,glycan array binding signal (z-score),[20],-0.153
same,glycan array binding signal (z-score),[21],-1.94
same,glycan array binding signal (z-score),[22],-0.361
same,glycan array binding signal (z-score),[23],0.087
B2,glycan array binding signal (z-score),Fuc(a1-2)Gal,-0.222
same,glycan array binding signal (z-score),Fuc(a1-2)[Gal(a1-3)]Gal,0.242
same,glycan array binding signal (z-score),[24],-0.066
same,glycan array binding signal (z-score),Gal(a1-3)GalNAc,-0.27
same,glycan array binding signal (z-score),Gal(a1-4)Gal(b1-4)Glc,-0.09
same,glycan array binding signal (z-score),Gal(a1-4)GlcNAc,-0.269
same,glycan array binding signal (z-score),Gal(b1-2)Gal,-0.409
same,glycan array binding signal (z-score),[25],-0.338
same,glycan array binding signal (z-score),[26],-0.411
same,glycan array binding signal (z-score),Gal3S(b1-4)GlcNAc,-0.036
same,glycan array binding signal (z-score),[27],-0.34
same,glycan array binding signal (z-score),GalNAc(b1-4)GlcNAc,-0.259
same,glycan array binding signal (z-score),GlcA(b1-3)Gal,-0.466
same,glycan array binding signal (z-score),[28],-0.624
same,glycan array binding signal (z-score),[29],3.93
same,glycan array binding signal (z-score),[30],1.74
same,glycan array binding signal (z-score),[31],4.82
same,glycan array binding signal (z-score),[32],0.133
same,glycan array binding signal (z-score),Neu5Ac(a2-3)Gal(b1-4)Glc,0.324
same,glycan array binding signal (z-score),[33],-0.128
same,glycan array binding signal (z-score),[34],6.79
same,glycan array binding signal (z-score),[35],-0.351
same,glycan array binding signal (z-score),[36],5.13
same,glycan array binding signal (z-score),[37],3.73
same,glycan array binding signal (z-score),[38],-0.596
same,glycan array binding signal (z-score),[39],-0.436
same,glycan array binding signal (z-score),[40],2.4
